HT1080NT lethal = kills 2HG-producing HT-1080-NT fibrosarcoma cells; HT-1080-NT fibrosarcoma viability, CellTiter-Glo ATP luminescence, 48 h; Potency, µM (titrated, usually from 46.1 µM), inactives show at the top dose activity, negative = less viability, actives largely listed as cytotoxic; 360,000 tested, 1.6% active; AID 686970;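 also: NT is the 2HG producing partner of a matched IDH1 knockdown line; potency is read from the fitted curve at half-maximal effect; 0% = DMSO-treated cells and -100% = media-only wells without cells; nearly all actives have a fitted effect of over 55% in size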
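HT-1080-NT fibrosarcoma cells (2HG-overproducing), 750 cells/well in RPMI with 5% FBS, dosed after 2 h and incubated 48 h at 37C. CellTiter-Glo luminescence normalized to DMSO and no-cell wells; concentration-response curves fitted and classed.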
HT1080 IDH1KD tx = toxicity to HT-1080 IDH1 knockdown cells (counter line) | 360,000 tested, 2% active | Potency, µM (top dose mostly 46.1 µM), without a hit: top-dose activity, negative = toxicity, usual class: cytotoxic | HT-1080 IDH1 knockdown viability, ATP luminescence, 48 h;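 also: potency is read from the fitted curve at half-maximal effect; 0% = DMSO wells and -100% = cell-free medium wells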
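Luminescent ATP read-out (CellTiter-Glo, 10 min at room temperature) after 48 h compound exposure at 37 °C gave viability of IDH1-knockdown HT-1080 cells. Activity was normalised to DMSO and cell-free wells, then fitted as concentration-response curves.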
TDP1 cell noCPT = qHTS for Inhibitors of human tyrosyl-DNA phosphodiesterase 1 (TDP1): qHTS in cells in absence of CPT | DT40 Tdp1-/- hTDP1 cells, no CPT, ATP luminescence, 48 h | Potency, µM (top dose mostly 46.2 µM), for the others: at the top dose activity change, negative = growth inhibition, usual class: inhibitors | 420,000 tested, 15% active | AID 686978, 2013; also: potency is read from the fitted curve at half-maximal effect; nearly all actives have a fitted effect of over 55% in size
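Growth kinetics read by CellTiter-Glo luminescence after ≥48 hr at 37 °C. Cells: DT40 Tdp1-/- stably carrying human TDP1, 400 per well, compound exposure in the absence of CPT (DMSO vehicle).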
DT40 TDP1 CPT = DT40-hTDP1 cell growth loss with CPT. chicken DT40 Tdp1-/-;hTDP1 cells + 20 nM CPT, ATP luminescence, 48 h. Potency, µM (top dose mostly 46.2 µM), for inactives: at the highest dose activity change, negative = growth inhibition, hits mostly inhibitors. 420,000 tested, 12% active. AID 686979; also: potency is read from the fitted curve at half-maximal effect; nearly all actives have a fitted effect of over 55% in size
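Chicken DT40 Tdp1-/- cells stably complemented with human TDP1 were seeded at 400 cells/well in medium containing 20 nM camptothecin, exposed to pin-transferred compounds, and grown at 37 °C for at least 48 hr. Viability was read as ATP luminescence.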
IL-1B inflam inh = inhibitors of inflammasome signaling (IL-1 beta secretion) | THP-1 LPS/ATP IL-1B secretion, AlphaLISA, 16 h; stronger effect = lower value | activity change, % at 57.5 µM | 360,000 tested, 4.7% active; in the data active = activity change below about -50%; inconclusive = mostly about -30% to -49%
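THP-1 cells pretreated 1 hr with compounds (up to 57.5 uM final), then stimulated with LPS (250 ng/mL final) plus ATP (1.25 mM final); secreted IL-1B measured by AlphaLISA after 16 hr, decreased signal indicating inhibition.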
Starred values were filed as active, the others as inactive; [ ] = another dose, or the depositor's remark. A selection: hits, their analogues and other compounds. The true share with any hit is near 19%. Unless noted, calls follow the shape of the dose curve; as a rule, active = well fitted curve in the direction sought with a large enough effect; inconclusive = small, poorly fitted or top-dose-only effect, or another doubt; inactive = no such curve, though single readings can be large; an effect the other way counts as inactive or inconclusive. Unless noted, % is scaled to controls: 0 for no effect and ±100 for the full control effect.

`CCOc1ccccc1Nc1sc(C(=O)c2ccc(Cl)cc2)c(N)c1C(=O)NCCc1ccccc1` gave TDP1 cell noCPT 21µM* and DT40 TDP1 CPT 4.6µM*.
`Cc1sc2nc(COC(=O)c3ccc(O)cc3)[nH]c(=O)c2c1C` gave HT1080NT lethal 4%, HT1080 IDH1KD tx 0%, TDP1 cell noCPT 18µM*, DT40 TDP1 CPT inconclusive and IL-1B inflam inh 8.
NC(=O)c1ccc[n+]([C@@H]2O[C@H](COP(=O)([O-])OP(=O)(O)OC[C@H]3O[C@@H](n4cnc5c(N)ncnc54)[C@H](O)[C@@H]3O)[C@@H](O)[C@H]2O)c1 was read as TDP1 cell noCPT -18%[21.1 µM] and DT40 TDP1 CPT 7%[21.1 µM].
CC1CN(C(=O)N2CCC(C(=O)NCCCc3ccccc3)CC2)c2ccccc2O1 (centres undefined) was read as TDP1 cell noCPT inconclusive and DT40 TDP1 CPT 21µM*.
For N#C/C(=C/c1ccc(OC(=O)c2ccc(Br)s2)cc1)c1nc2ccccc2[nH]1 the results were HT1080NT lethal 22%, HT1080 IDH1KD tx 14%, TDP1 cell noCPT 23µM*, DT40 TDP1 CPT inconclusive and IL-1B inflam inh -20.
CCCCn1c2c(c3ccccc31)CCc1nonc1-2 was read as HT1080NT lethal 2%, HT1080 IDH1KD tx -1%, TDP1 cell noCPT inconclusive, DT40 TDP1 CPT -29% and IL-1B inflam inh 6.
Screening CC(=O)c1c(C)[nH]c(C(=O)Nc2cccc(S(=O)(=O)N(C)C)c2)c1C returned HT1080NT lethal 0%, HT1080 IDH1KD tx -4%, TDP1 cell noCPT inconclusive, DT40 TDP1 CPT inconclusive and IL-1B inflam inh -17.
COc1ccc(OC)c(C(=O)/C=C/c2ccccc2C(F)(F)F)c1 was read as HT1080NT lethal inconclusive, HT1080 IDH1KD tx inconclusive, TDP1 cell noCPT 21µM*, DT40 TDP1 CPT 26µM* and IL-1B inflam inh -110*.
NC(=O)/C(N=Nc1ccccc1)=N/Nc1ccccc1 was read as HT1080NT lethal 13%, HT1080 IDH1KD tx 3%, TDP1 cell noCPT inconclusive, DT40 TDP1 CPT 18µM* and IL-1B inflam inh 17.
Screening NS(=O)(=O)c1ccc(CNC(=O)c2ccc(S(=O)(=O)NCc3ccco3)cc2)cc1 returned HT1080NT lethal 3%, HT1080 IDH1KD tx 5%, TDP1 cell noCPT -8%, DT40 TDP1 CPT 2% and IL-1B inflam inh -10.
For COc1ccccc1C(=O)OCc1cc(=O)n2c(C)csc2n1 the results were TDP1 cell noCPT -29% and DT40 TDP1 CPT 4%.
`O=C(CSc1nnc(Cc2cccs2)n1Cc1ccco1)Nc1cccc(Cl)c1` gave HT1080NT lethal 1%, HT1080 IDH1KD tx 1%, TDP1 cell noCPT inconclusive, DT40 TDP1 CPT inconclusive and IL-1B inflam inh -9.
Screening c1ccc(C[C@H]2CN=C(Nc3ccccc3)N2CCC2CCCC2)cc1 returned HT1080NT lethal inconclusive, HT1080 IDH1KD tx inconclusive, TDP1 cell noCPT 15µM*, DT40 TDP1 CPT inconclusive and IL-1B inflam inh inconclusive.
CCOCCCNC(=O)CCN1C(=O)c2ccccc2Sc2ncccc21 was read as HT1080NT lethal 7%, HT1080 IDH1KD tx 27%, TDP1 cell noCPT -9%, DT40 TDP1 CPT -9% and IL-1B inflam inh 7.
Screening CCCn1c(SCC(=O)N2N=C3/C(=C/c4ccc(OC)cc4)CCCC3C2c2ccc(OC)cc2)n[nH]c1=O (centres undefined) returned HT1080NT lethal 7.3µM*, HT1080 IDH1KD tx 12µM*, TDP1 cell noCPT inconclusive, DT40 TDP1 CPT inconclusive and IL-1B inflam inh -25.
`CCC1CCCCN1C(=O)CSc1nc2ncccc2[nH]1` (centres undefined) gave HT1080NT lethal 11%, HT1080 IDH1KD tx 5%, TDP1 cell noCPT 1%, DT40 TDP1 CPT 6% and IL-1B inflam inh -7.
`CCOC(=O)c1cnc2c(C)cc(C)cc2c1NCCCN1CCOCC1` gave HT1080NT lethal -5%, HT1080 IDH1KD tx -7%, TDP1 cell noCPT inconclusive, DT40 TDP1 CPT inconclusive and IL-1B inflam inh -71*.
